Measured values published in PubChem BioAssay (NCATS).
Records with an inconclusive call do not appear. Calls of active or inactive are those of the source. Calls follow the shape of the dose curve; as a rule, active = well fitted curve in the direction sought with a large enough effect; inconclusive = small, poorly fitted or top-dose-only effect, or another doubt; inactive = no such curve, though single readings can be large; an effect the other way counts as inactive or inconclusive.

Columns and labels:
[1] = tested on: Zika virus NS2B-NS3 protease; assay: Primary screen GU AMC qHTS for Zika virus inhibitors (AID 1347154); also: nearly all actives have a fitted effect of over 70% in size
How it was run: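 Unlinked Zika NS2B hydrophilic domain/NS3 protease domain noncovalent complex (25 nM final) in 10 mM Tris-HCl pH 8.0, 0.01% Tween 20, with AMC peptide substrate. Fluorescence (ex 340, em 450 nm) change over 15 min, room temperature; percent inhibition fitted to 4-parameter Hill equation.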

[2] = biological target: Lysine-specific demethylase 5B (Homo sapiens) (UniProt Q9UGL1); assay: Optimization screen for KDM5B Histone Demethylases FDH coupled qHTS against the LOPAC library (AID 1347166)
How it was run: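 KDM5BDeltaAP (200nM final) in 50mM HEPES pH 7.5, 0.01% Tween-20 was preincubated with compound for 10 min at room temperature. A substrate mix of 12.5uM H3K4Me3, 25uM a-ketoglutarate, ascorbate, Fe2+, NAD+ and formaldehyde dehydrogenase was then added. NADH fluorescence (340/450 nm) was read initially and after 30 min.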

[3] = qHTS to identify inhibitors of the type 1 interferon - major histocompatibility complex class I in skeletal muscle: primary screen against the NCATS LOPAC collection (AID 1347405);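 also: human myoblasts with HiBiT tag on endogenous HLA-B stimulated by IFN-beta; lytic HiBiT luminescence reporting HLA-B protein level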
How it was run: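 IFN-beta-stimulated (4 ng/ml) HLA-B HiBiT knock-in myoblasts, compound-treated 24 hrs up to 46 uM final; signal via LgBiT complementation and furimazine luminescence.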

[4] = qHTS to identify inhibitors of the type 1 interferon - major histocompatibility complex class I in skeletal muscle: primary screen against the NCATS Pharmaceutical Collection (AID 1347407);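 also: luminescence of HiBiT knocked into endogenous HLA-B as interferon-induced MHC class I level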
How it was run: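 HLA-B HiBiT myoblasts, dexamethasone-free growth medium + 4 ng/ml IFN-b; compounds pinned 1 h after seeding, […] from 46 uM; 24 h, 37 C, 5% CO2; lytic HiBiT detection, 10 min RT, luminescence.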

[5] = qHTS for inhibitors of adenylyl cyclases using a fission yeast platform: a pilot screen against the NCATS LOPAC library (AID 1347410)
How it was run: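 Read-out: fbp1-GFP fluorescence by laser scanning cytometry (488 nm laser), a gain of signal when AC/cAMP-PKA signalling is inhibited. Strain CHP2027 expressing AC9, GNAS and PDE4D2; compounds at up to 57 µM; 18 h, 30C.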

[6] = qHTS to identify inhibitors of the type 1 interferon - major histocompatibility complex class I in skeletal muscle: primary screen against the NCATS Mechanism Interrogation Plate v5.0 (MIPE) Libary (AID 1347411); also: nearly all actives have a fitted effect of over 65% in size
How it was run: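 IFN-beta-driven (4 ng/ml) HLA-B-HiBit expression in CRISPR-tagged C25cl48 myoblasts; compounds 11-pt, 1:3, max 46 uM, 24 hr exposure; lytic NanoLuc complementation luminescence.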

[7] = biological target: Protein phosphatase 1D (Homo sapiens) (UniProt O15297); assay: RapidFire Mass Spectrometry qHTS Assay for Modulators of WT P53-Induced Phosphatase 1 (WIP1) (AID 1347424);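 also: amount of dephosphorylated VEPPL-S-QETFS peptide product formed by WIP1; series mostly up to about 63 µM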
How it was run: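 Mass-spectrometric measurement of dephosphorylated peptide after a 5 min room-temperature reaction of 10 nM WIP1 with 2 uM phosphopeptide, following 1 h compound preincubation in 30 mM MgCl2 buffer.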

[8] = biological target: Protein phosphatase 1D (Homo sapiens) (UniProt O15297); assay: Rhodamine-PBP qHTS Assay for Modulators of WT P53-Induced Phosphatase 1 (WIP1) (AID 1347425)
How it was run: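 Steps: enzyme with Rh-PBP sensor and compounds, room-temperature incubation of 1 hr, baseline read, addition of VEPPL-pS-QETFS (10 uM final), kinetic fluorescence reads at 525/598 nm. Activity equals final minus baseline signal.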

[9] = Validation qHTS assay for inhibitors of Activation Induced Cytidine Deaminase (AID): UDG Counterscreen signal (AID 1347427)
How it was run: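 Fluorescence at 560 nm excitation, 665 nm emission reports UDG signal after 250 mM NaOH (2x) addition and 30 min. Enzymes (AID 1 uM, UDG 2 U/mL, at 4/3x) preincubated 10 min with compound, then 4 h with 4x 250 nM DJC20/DJC23 substrate at room temperature.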

[10] = biological target: Single-stranded DNA cytosine deaminase (Homo sapiens) (UniProt Q9GZX7); assay: Validation qHTS assay for inhibitors of Activation Induced Cytidine Deaminase (AID): AID signal (AID 1347429)
How it was run: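 Compounds (up to 114 uM final) are tested against AID plus UDG using DJC20/DJC23 FRET substrate. Reactions incubate 4 hr at room temperature, receive NaOH for 30 min, and are read at Ex 540/Em 590 nm.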

[11] = Confirmatory screen NINDS Rhodamine qHTS for Zika virus inhibitors (AID 1347161);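 also: purified Zika NS2B-NS3 protease with linked NS2B cofactor domain and Rhodamine110 peptide substrate; series mostly up to about 110 µM; nearly all actives have a fitted effect of over 60% in size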
How it was run: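 Aprotinin served as in-plate control. Conditions: 25 nM linked NS2B-NS3, pH 8.0 Tris buffer, titrated compounds, 15 min preincubation and 15 min reaction with 1.5 microM Rhod110 substrate at room temperature.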

[12] = Vero cells viability qHTS for Zika virus inhibitors (AID 1347167)
How it was run: (§1)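 To flag cytotoxic protease inhibitors, viability is measured by ATP-dependent luminescence (CellTiter Glo) after cells attached overnight receive compound for 24 to 48 hours in DMEM with 4% FBS.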

[13] = HepG2 cells viability qHTS for Zika virus inhibitors (AID 1347168)
How it was run: as §1

[14] = Tertiary RLuc qRT-PCR qHTS assay for Zika virus inhibitors (AID 1347169); also: top concentration of the series differs between compounds; nearly all actives have a fitted effect of over 55% in size
How it was run: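 Luminescence read-out: live-cell Renilla luciferase substrate applied to infected Vero cells, signal measured after 1-1.5 hrs. Cells had received compound before ZIKV-RLuc (Cambodian strain, MOI 1-2) infection and were incubated 48-72 hrs at 37 degrees C.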

Measured: Potency

Single-stranded DNA cytosine deaminase (Homo sapiens), sequence (Q9GZX7 whole entry, looked up): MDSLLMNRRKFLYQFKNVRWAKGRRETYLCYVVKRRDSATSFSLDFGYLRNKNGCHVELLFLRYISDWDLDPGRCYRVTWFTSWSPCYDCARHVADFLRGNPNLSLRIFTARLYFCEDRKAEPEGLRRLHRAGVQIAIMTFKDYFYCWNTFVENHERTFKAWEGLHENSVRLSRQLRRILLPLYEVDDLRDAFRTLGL
Protein phosphatase 1D (Homo sapiens), sequence (O15297 whole entry, looked up): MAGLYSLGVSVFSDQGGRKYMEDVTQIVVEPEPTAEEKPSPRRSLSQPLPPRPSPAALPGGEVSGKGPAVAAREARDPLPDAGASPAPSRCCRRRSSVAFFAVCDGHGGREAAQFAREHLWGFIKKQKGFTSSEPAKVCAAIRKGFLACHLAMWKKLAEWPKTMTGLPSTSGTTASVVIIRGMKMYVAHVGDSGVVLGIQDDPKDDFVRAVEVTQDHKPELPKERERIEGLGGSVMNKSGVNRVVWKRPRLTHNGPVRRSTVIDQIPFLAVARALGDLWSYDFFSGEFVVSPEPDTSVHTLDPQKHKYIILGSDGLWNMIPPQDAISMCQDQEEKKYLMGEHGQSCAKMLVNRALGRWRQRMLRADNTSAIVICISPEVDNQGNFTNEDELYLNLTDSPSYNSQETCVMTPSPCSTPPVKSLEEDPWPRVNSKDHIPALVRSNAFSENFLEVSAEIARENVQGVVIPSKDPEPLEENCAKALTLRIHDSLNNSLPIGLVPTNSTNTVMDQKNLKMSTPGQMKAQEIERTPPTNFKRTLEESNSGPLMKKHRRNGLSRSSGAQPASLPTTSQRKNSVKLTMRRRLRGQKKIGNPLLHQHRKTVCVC
Lysine-specific demethylase 5B (Homo sapiens), sequence (Q9UGL1 whole entry, looked up): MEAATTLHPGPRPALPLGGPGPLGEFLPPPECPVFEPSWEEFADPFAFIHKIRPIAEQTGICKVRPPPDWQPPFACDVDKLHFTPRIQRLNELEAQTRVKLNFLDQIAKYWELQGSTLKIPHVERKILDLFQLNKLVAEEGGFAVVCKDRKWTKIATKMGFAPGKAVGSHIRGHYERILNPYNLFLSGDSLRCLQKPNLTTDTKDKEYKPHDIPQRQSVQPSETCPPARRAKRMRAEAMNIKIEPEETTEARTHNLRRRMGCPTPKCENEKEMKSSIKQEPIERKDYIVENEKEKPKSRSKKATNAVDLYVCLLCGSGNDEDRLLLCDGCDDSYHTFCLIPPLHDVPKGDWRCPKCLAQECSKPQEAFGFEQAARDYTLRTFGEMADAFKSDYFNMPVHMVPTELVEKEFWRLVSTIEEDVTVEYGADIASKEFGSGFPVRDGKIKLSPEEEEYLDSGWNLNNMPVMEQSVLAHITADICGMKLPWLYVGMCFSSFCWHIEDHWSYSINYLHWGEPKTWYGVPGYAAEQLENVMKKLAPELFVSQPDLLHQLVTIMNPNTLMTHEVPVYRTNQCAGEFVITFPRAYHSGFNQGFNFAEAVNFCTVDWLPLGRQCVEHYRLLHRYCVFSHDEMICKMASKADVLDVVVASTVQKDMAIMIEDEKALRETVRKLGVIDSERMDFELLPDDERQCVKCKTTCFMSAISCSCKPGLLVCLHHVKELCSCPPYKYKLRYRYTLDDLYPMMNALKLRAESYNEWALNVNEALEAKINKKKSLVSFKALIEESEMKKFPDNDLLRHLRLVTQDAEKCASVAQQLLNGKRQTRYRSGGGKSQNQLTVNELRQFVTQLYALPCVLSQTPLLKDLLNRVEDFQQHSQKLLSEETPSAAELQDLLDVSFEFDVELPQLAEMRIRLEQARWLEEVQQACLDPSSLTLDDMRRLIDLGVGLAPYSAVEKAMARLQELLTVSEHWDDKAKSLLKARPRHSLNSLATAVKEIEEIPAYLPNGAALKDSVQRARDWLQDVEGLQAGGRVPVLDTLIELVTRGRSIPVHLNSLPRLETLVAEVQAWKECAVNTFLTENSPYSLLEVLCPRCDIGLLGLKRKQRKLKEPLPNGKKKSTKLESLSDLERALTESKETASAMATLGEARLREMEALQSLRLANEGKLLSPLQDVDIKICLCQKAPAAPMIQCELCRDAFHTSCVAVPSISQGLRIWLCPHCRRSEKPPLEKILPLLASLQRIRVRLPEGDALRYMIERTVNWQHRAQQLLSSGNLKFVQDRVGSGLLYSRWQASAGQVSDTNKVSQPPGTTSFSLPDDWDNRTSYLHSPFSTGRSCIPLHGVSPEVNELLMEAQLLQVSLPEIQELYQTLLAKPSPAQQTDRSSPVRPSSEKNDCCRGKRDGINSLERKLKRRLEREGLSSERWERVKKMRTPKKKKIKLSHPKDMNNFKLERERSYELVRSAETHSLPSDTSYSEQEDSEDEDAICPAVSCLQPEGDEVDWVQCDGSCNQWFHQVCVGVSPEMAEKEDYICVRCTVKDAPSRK

CCCC(CCC)C(=O)O
not listed: [11] | [12] | [13] | [14]
inactive: all other assays above

O=C1CCC(N2C(=O)c3ccccc3C2=O)C(=O)N1 (stereo not given)
not listed: [11] | [12] | [13] | [14]
inactive: all other assays above

Cc1ccc(N(CC2=NCCN2)c2cccc(O)c2)cc1
not listed: [11] | [12] | [13] | [14]
inactive: all other assays above

NS(=O)(=O)c1cc2c(cc1Cl)NC=NS2(=O)=O
not listed: [11] | [12] | [13] | [14]
inactive: all other assays above

Clc1cccc(Cl)c1NC1=NCCN1
not listed: [6] | [11] | [12] | [13] | [14]
inactive: all other assays above

CNC[C@H](O)c1cccc(O)c1
not listed: [11] | [12] | [13] | [14]
inactive: all other assays above

Cc1cccc(-c2[nH]c(C(C)(C)C)nc2-c2ccc3nccnc3c2)n1
inactive: [1] | [2] | [3] | [5] | [6] | [9] | [10]

Cc1[nH]c(=O)c(C#N)cc1-c1ccncc1
not listed: [2]
inactive: all other assays above

O=C1CCc2cc(OCCCCc3nnnn3C3CCCCC3)ccc2N1
not listed: [11] | [12] | [13] | [14]
inactive: all other assays above

CCC(C)N(C)C(=O)c1cc2ccccc2c(-c2ccccc2Cl)n1 (stereo not given)
inactive: [1] | [2] | [3] | [5] | [6] | [9] | [10]

CCOC(=O)C1=C[C@]2(CC)CCCN3CCc4c(n1c1ccccc41)[C@@H]32
not listed: [6] | [11] | [12] | [13] | [14]
inactive: all other assays above
